This is an account of results in PubChem BioAssay (Tox21).

A short description of assay [1]: Nuclear factor erythroid 2-related factor 2/antioxidant responsive element (Nrf2/ARE) small molecule agonists: qHTS cell viability counter screen in human keratinocytes (AID 1919968; active = well fitted curve in the direction sought with a large enough effect in the repeat runs; an effect the other way counts as inactive or inconclusive; note: nearly all actives have a fitted effect of over 55% in size). In short, it runs like this: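 Measured as CellTiter-Fluor fluorescence, this readout tracks cytotoxicity in the same wells as the ARE-luciferase screen. HaCaT reporter cells (1,500/well) received compounds after a 5 h pre-incubation and were exposed for 23 h.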
For orientation: In qHTS, concentration-response curves come from the screen itself.

A short description of assay [2]: Nuclear factor erythroid 2-related factor 2/antioxidant responsive element (Nrf2/ARE) small molecule agonists: luciferase reporter gene qHTS assay in human keratinocytes (AID 1919969). Note: nearly all actives have a fitted effect of over 35% in size. Note: potency is the fitted concentration of half-maximal effect. On the technique in general: In a reporter assay the amount or activity of a reporter protein is the signal.
Assay [3] concerns the target Gonadotropin-releasing hormone receptor (Homo sapiens) (UniProt P30968). In words: Human gonadotropin-releasing hormone receptor (GnRHR) small molecule agonists, calcium flux assay in GnRHR-HEK293 cells (AID 1920063). Note: nearly all actives have a fitted effect of over 35% in size. In short, it runs like this: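 Fluorescence kinetics (480 nm excitation, 540 nm emission; 3 min, 1 s steps) report calcium mobilisation in human GnRHR-HEK293 cells in agonist mode. Dye incubation: 1 h, 37 C.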

Assay [4] has as its target KiSS-1 receptor (Homo sapiens) (UniProt Q969F8). In words: Human kisspeptin (KISS1R) small molecule agonists, calcium flux assay in KISS1R-HEK293 cells (AID 1920064; active = well fitted curve in the direction sought with a large enough effect in the repeat runs; an effect the other way counts as inactive or inconclusive). The procedure, abridged: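 Measures KISS1R agonism through calcium-sensitive dye fluorescence in stably transfected HEK293 cells, read for 3 min after pin-tool compound delivery; 15-point titrations in triplicate.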
(Calcium flux is commonly read through the fluorescence of an indicator in the cells.)

Assay [5] can be described thus: G protein-coupled receptor (GPCR) small molecule agonists, calcium flux assay: HEK293 wild type cell line counter screen (AID 1920065). In short, it runs like this: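 Readout: fluorescence at 480 nm excitation/540 nm emission, sampled at 1 s intervals for 3 min. Cells had been cultured 18 h, then dye-loaded 1 h at 37 C before compound or ATP addition.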
The nature of assay [6]: p53 small molecule agonists, cell-based qHTS assay with human liver microsomes (AID 1963577). In short, it runs like this:
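p53RE-bla reporter cells were pre-incubated 5 h at 37 C, then treated with compounds plus human liver microsomes (0.5 mg/mL final) and NADPH (0.5 mg/mL final) for 16 h at 37 C. Beta-lactamase activity was read by LiveBLAzer fluorescence after 2 h at room temperature.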

A short description of assay [7]: p53 small molecule agonists, cell-based qHTS assay with rat liver microsomes (AID 1963578). In short, it runs like this:
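p53RE-bla cells were exposed to compounds together with rat liver microsomes (0.5 mg/mL final) and NADPH (0.5 mg/mL final) for 16 h at 37 C, then read by LiveBLAzer beta-lactamase fluorescence after 2 h at room temperature.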

Assay [8] is described as follows: p53 small molecule agonists, cell-based qHTS assay with human liver microsomes: qHTS cell viability counter screen (AID 1963579). Note: nearly all actives have a fitted effect of over 45% in size. In short, it runs like this:
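p53RE-bla cells (4,000/well) were pre-incubated 5 h at 37 C, then given compounds in DMSO plus human liver microsomes (0.5 mg/mL final) and NADPH (0.5 mg/mL final) for 16 h at 37 C. Viability was read by CellTiter-Glo luminescence.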

A short description of assay [9]: p53 small molecule agonists, cell-based qHTS assay with rat liver microsomes: qHTS cell viability counter screen (AID 1963580). Note: nearly all actives have a fitted effect of over 45% in size. The procedure, abridged:
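Viability is assessed in parallel with the p53 reporter read: HCT-116 p53RE-bla cells receive compounds plus rat microsomes and NADPH (0.5 mg/mL final apiece), incubate 16 h at 37 C, and then CellTiter-Glo luminescence is recorded.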

Assay [10] can be described thus: p53 small molecule agonists, cell-based qHTS assay: qHTS cell viability counter screen (AID 1963581). Note: nearly all actives have a fitted effect of over 45% in size. The procedure, abridged:
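In the same plates used for the p53 bla reporter, HCT-116 cells given compounds for 16 h at 37 C received CellTiter-Glo; luminescence was recorded 30 min later at room temperature.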

A short description of assay [11]: p53 small molecule agonists, cell-based qHTS assay (AID 1963582; active = well fitted activation curve with a large enough effect in the signal ratio in the repeat runs, not every such curve was filed as active; the % refers to the signal ratio). The procedure, abridged:
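Compounds are pin-transferred in DMSO onto p53RE-bla cells and incubated 16 h at 37 C. The B/G FRET beta-lactamase substrate is then applied for 2 h at RT and fluorescence recorded.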

Assay [12] concerns the target 5-hydroxytryptamine receptor 2A (Homo sapiens) (UniProt P28223). Briefly: 5-hydroxytryptamine receptor 2A (HTR2A) small molecule antagonists, cell-based qHTS assay (AID 1963586). Note: nearly all actives have a fitted effect of over 45% in size. The procedure, abridged: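 Antagonist-mode intracellular calcium assay: DOI (4 nM) added after 5 min compound pre-incubation at room temperature to dye-loaded HTR2A-CHO cells. Fluorescence followed for 3 min, sampled every second.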

The target is the same in assay [13]. Briefly: 5-hydroxytryptamine receptor 2A (HTR2A) small molecule agonists, cell-based qHTS assay (AID 1963587). Note: nearly all actives have a fitted effect of over 30% in size. In short, it runs like this: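 CHO cells stably expressing human HTR2A, plated 18 h, loaded with calcium dye 1 h at 37 C. Agonist mode: compounds added and intracellular calcium fluorescence recorded kinetically for 2 min at 1 sec intervals.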
Assay [14] addresses Muscarinic acetylcholine receptor M1 (Homo sapiens) (UniProt P11229). Briefly: Cholinergic receptor muscarinic 1 (CHRM1) small molecule antagonists, cell-based qHTS assay (AID 1963588). Note: nearly all actives have a fitted effect of over 40% in size. In short, it runs like this: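 CHRM1-CHO calcium-flux assay, antagonist mode. Cells were seeded 18 h, dye-loaded 1 h at 37 C and given compound for 5 min at RT, then acetylcholine was added at 50nM. FDSS fluorescence was read 3 min; 15 concentrations, three runs.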

Assay [15] shares this target. In words: Cholinergic receptor muscarinic 1 (CHRM1) small molecule agonists, cell-based qHTS assay (AID 1963589). Note: nearly all actives have a fitted effect of over 35% in size. In short, it runs like this:
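Each compound was tested at 15 concentrations across three independent runs on dye-loaded CHO cells stably expressing human CHRM1, reading intracellular calcium fluorescence kinetically at 1 sec intervals.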

Assay [16] in a line: cAMP Responsive Elements (CRE) small molecule agonists, cell-based qHTS assay (AID 1963590). The procedure, abridged: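 Cell line: CRE-bla HEK 293T; medium DMEM/10% dialyzed FBS/0.1 mM NEAA/1 mM pyruvate/25 mM HEPES; 3 h compound exposure; beta-lactamase FRET readout after 2 h substrate loading at RT.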
The nature of assay [17]: cAMP Responsive Elements (CRE) small molecule antagonists, cell-based qHTS assay (AID 1963591; active = well fitted inhibition curve with a large enough effect in the signal ratio in the repeat runs, not every such curve was filed as active; the % refers to the signal ratio). In short, it runs like this:
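Inhibition of NKH477-driven (0.25 uM final) CRE-beta-lactamase signal in HEK293T cells, 3 h compound exposure at 37 °C, detected by FRET substrate fluorescence.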

Assay [18] concerns the target Beta-2 adrenergic receptor (Homo sapiens) (UniProt P07550). Briefly: Adrenergic beta2 receptor (ADRB2) small molecule antagonists, cell-based qHTS assay (AID 1963592). Note: series mostly up to about 92 µM; nearly all actives have a fitted effect of over 50% in size. The procedure, abridged:
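Cells (CHO, stable ADRB2 overexpression) incubated 18-20hr at 37C; compounds added from DMSO; agonist mix (1nM isoproterenol, 100uM IBMX, 25uM Ro-20-1724) added; 0.5hr RT; d2-cAMP and anti-cAMP-cryptate added; 1hr RT; 665/615 nm read.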

In assay [19] the target is D(2) dopamine receptor (Homo sapiens) (UniProt P14416). In words: Dopamine D2 receptor (DRD2) small molecule agonists, cell-based qHTS assay (AID 1963594). Note: nearly all actives have a fitted effect of over 35% in size. The procedure, abridged: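 HEK293 cells stably expressing human DRD2, pre-treated with PDE inhibitor Ro20-1724 (0.1 mM final) and compound 10 min at room temperature, then stimulated with NKH477 (200nM […]) for 30 min. cAMP read by HTRF (665/620 nm).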
Chain of D(2) dopamine receptor (Homo sapiens) (P14416 whole entry, looked up): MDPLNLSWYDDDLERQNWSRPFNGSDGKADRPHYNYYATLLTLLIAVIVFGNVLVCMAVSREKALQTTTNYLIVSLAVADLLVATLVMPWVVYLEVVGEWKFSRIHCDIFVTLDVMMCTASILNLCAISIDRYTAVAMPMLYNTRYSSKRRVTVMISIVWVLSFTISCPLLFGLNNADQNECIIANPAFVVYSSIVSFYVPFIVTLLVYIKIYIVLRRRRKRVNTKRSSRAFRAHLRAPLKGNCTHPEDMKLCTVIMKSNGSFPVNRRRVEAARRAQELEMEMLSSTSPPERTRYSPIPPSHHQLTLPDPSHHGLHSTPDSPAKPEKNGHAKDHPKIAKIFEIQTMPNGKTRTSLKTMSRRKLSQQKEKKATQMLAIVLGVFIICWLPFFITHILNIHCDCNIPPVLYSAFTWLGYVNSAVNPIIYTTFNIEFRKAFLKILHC

For assay [20] the target is unchanged. In words: Dopamine D2 receptor (DRD2) small molecule antagonists, cell-based qHTS assay (AID 1963595; active = well fitted inhibition curve with a large enough effect in the signal ratio in the repeat runs, with a control signal flat; the % refers to the signal ratio). The procedure, abridged: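 HEK293 cells stably expressing DRD2 were preincubated with 0.1 mM Ro20-1724, then with compound for 10 min at room temperature. Cells were stimulated with 200 nM NKH477 plus 12 nM quinpirole for 30 min, and cAMP was read by HTRF.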

Molecules are shown by their SMILES. Results filed as inconclusive are left out. The source made the active and inactive calls. Unless noted, calls come from the whole dose curve.

Chain of KiSS-1 receptor (Homo sapiens) (Q969F8 whole entry, looked up): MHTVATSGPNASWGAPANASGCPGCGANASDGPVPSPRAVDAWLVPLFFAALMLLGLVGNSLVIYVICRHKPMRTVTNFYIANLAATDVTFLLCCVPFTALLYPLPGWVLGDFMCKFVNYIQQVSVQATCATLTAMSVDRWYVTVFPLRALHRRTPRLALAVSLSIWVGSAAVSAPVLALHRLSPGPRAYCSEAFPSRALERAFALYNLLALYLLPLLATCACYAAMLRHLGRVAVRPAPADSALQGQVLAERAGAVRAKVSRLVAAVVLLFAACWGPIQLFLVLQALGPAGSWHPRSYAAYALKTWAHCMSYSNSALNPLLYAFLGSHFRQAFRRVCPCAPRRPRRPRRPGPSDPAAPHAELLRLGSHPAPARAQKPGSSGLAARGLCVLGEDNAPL
Chain of Muscarinic acetylcholine receptor M1 (Homo sapiens) (P11229 whole entry, looked up): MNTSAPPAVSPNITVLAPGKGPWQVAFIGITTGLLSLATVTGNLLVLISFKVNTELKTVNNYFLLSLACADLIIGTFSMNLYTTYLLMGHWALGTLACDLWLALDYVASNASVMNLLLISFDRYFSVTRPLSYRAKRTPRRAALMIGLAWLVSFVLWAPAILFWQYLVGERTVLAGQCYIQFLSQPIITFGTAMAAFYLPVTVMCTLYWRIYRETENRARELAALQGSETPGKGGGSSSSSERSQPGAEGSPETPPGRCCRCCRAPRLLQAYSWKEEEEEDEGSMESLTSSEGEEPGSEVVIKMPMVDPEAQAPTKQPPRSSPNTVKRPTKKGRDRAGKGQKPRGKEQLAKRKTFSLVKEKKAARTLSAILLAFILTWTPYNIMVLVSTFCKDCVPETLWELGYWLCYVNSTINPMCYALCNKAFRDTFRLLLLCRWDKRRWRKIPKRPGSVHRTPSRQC
Chain of Beta-2 adrenergic receptor (Homo sapiens) (P07550 whole entry, looked up): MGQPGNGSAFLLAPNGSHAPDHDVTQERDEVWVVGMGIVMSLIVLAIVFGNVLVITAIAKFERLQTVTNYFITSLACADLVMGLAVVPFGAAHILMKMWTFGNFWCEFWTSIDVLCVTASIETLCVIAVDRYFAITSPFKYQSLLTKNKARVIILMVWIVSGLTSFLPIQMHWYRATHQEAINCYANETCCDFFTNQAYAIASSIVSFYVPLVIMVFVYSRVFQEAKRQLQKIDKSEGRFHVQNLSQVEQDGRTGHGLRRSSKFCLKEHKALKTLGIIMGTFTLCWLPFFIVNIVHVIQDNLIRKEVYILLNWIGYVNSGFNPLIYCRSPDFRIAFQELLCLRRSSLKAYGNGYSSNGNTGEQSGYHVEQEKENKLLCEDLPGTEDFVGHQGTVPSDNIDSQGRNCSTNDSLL
Chain of 5-hydroxytryptamine receptor 2A (Homo sapiens) (P28223 whole entry, looked up): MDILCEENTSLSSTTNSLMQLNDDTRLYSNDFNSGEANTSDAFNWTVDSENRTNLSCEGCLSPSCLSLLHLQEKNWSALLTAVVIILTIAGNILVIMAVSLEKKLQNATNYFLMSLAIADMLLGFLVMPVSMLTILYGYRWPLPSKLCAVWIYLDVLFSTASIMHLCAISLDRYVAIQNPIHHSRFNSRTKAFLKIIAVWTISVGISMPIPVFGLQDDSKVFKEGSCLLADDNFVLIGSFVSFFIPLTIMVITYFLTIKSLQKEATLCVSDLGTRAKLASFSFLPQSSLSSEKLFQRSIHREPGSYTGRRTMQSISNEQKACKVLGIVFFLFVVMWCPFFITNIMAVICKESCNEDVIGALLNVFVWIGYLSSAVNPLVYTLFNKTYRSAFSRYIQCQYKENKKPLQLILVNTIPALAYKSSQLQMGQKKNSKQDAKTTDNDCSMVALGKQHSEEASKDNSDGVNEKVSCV
Chain of Gonadotropin-releasing hormone receptor (Homo sapiens) (P30968 whole entry, looked up): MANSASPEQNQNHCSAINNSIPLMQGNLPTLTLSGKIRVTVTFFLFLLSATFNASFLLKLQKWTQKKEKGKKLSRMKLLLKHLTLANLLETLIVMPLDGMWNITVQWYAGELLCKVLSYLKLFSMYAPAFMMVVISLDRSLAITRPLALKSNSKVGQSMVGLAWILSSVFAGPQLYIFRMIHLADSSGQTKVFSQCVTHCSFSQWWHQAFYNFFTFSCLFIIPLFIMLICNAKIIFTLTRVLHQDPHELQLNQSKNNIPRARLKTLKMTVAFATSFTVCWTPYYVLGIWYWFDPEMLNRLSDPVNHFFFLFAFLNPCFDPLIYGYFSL

Take `CCCCCCCCCCCCCCCCCC(=O)OCC(CC)CCCC` (stereo not given): the Potency entry in assay [1], in [2], in assay [3], in assay [4], in [5] and in [6] was “inactive” each time. The Potency entry in assay [7], in [8], in [9], in assay [10], in assay [11] and in assay [12] was “inactive” each time. Besides, the Potency result in assay [13], in assay [14], in assay [15], in [16], in assay [17] and in assay [18] was “inactive” in each case. The Potency entry in assay [19] and in assay [20] was “inactive” throughout.
In the case of `C[N+](C)(C)CC(O)CCl` (stereo not given), the Potency entry in [1], in assay [2], in assay [3], in assay [4], in [5] and in [6] was “inactive” in each case. Moreover, the Potency entry in assay [7], in assay [8], in assay [9], in [10], in assay [11] and in assay [12] was “inactive” each time. Moreover, the Potency result in [13], in [14], in assay [15], in assay [16], in [17] and in assay [18] was “inactive” throughout. The Potency result in assay [19] and in assay [20] was “inactive” each time.
Regarding `CC(C)(C)S`, the Potency result in [1], in [2], in [3], in assay [4], in [5] and in assay [6] was “inactive” in each case. Further, the Potency result in assay [7], in assay [8], in assay [9], in assay [10], in assay [11] and in assay [12] was “inactive” throughout. Moreover, the Potency result in [13], in [14], in assay [15], in assay [16], in [17] and in [18] was “inactive” throughout. Besides, the Potency result in [19] and in assay [20] was “inactive” throughout.
Take `O=C(O)c1ccccc1S`: the Potency result in assay [1], in [2], in [3], in assay [4], in assay [5] and in assay [6] was “inactive” throughout. For the same molecule, the Potency result in assay [7], in [8], in assay [9], in assay [10], in [11] and in assay [12] was “inactive” in each case. Further, the Potency entry in assay [13], in assay [14], in assay [15], in [16], in assay [17] and in [18] was “inactive” in each case. Moreover, the Potency entry in assay [19] and in assay [20] was “inactive” throughout.
On to `c1ccc(CCCc2ccncc2)cc1`, for which the Potency result in [1], in [3], in assay [4], in [5], in assay [6] and in [7] was “inactive” throughout. For the same molecule, the Potency entry in assay [8], in assay [9], in [10], in assay [11], in assay [12] and in assay [13] was “inactive” in each case. Further, the Potency entry in [14], in [15], in [16], in assay [17], in assay [18] and in assay [19] was “inactive” throughout. In addition, the Potency entry in assay [20] was “inactive”. Further, the Potency in assay [2] is 48.6 µM (active).
In the case of `Cc1c(N)cccc1C(F)(F)F`, the Potency result in [1], in assay [2], in assay [3], in assay [4], in [5] and in assay [6] was “inactive” in each case. Moreover, the Potency entry in assay [7], in assay [8], in [9], in assay [10], in assay [11] and in assay [12] was “inactive” each time. Further, the Potency entry in [13], in assay [14], in assay [15], in [16], in assay [17] and in [18] was “inactive” throughout. Moreover, the Potency entry in [19] and in assay [20] was “inactive” throughout.
`C[CH2][Ge]([Cl])([CH2]C)[CH2]C`: the Potency result in assay [1], in assay [2], in assay [3], in assay [4], in assay [5] and in [6] was “inactive” throughout. The Potency entry in assay [7], in assay [8], in [9], in assay [10], in assay [11] and in assay [12] was “inactive” each time. Moreover, the Potency result in assay [13], in [14], in assay [15], in assay [16], in [17] and in [18] was “inactive” each time. The Potency result in assay [19] and in assay [20] was “inactive” each time.
